A selection: hits, their analogues and other compounds. The true share with any hit is near 4.1%.
ALR H2O2 inh: human ALR oxidase inhibition via reduced H2O2. P55789. purified ALR, DTT oxidation, H2O2 HRP-luminol luminescence. inhibition, % (concentration not given with the values). 290,000 tested, 3.8% active. AID 485317;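 active = mean replicate inhibition above about 79%, with every replicate also reaching it, limit read from the data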
M18AAP inhibitor: blocks P. falciparum M18 aspartyl aminopeptidase. 290,000 tested, 1.2% active. inhibition, % at 7.35 µM. recombinant PfM18AAP, H-Glu-NHMec fluorogenic cleavage;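 active = inhibition above the campaign mean inhibition over all tested compounds plus 3 SD, cut at about 28% in these data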
IDE act: activators of human insulin-degrading enzyme in cells; P14735; HEK cells, FAbeta-B cleavage, fluorescence polarization; 0% vehicle, 100% cell-free pure enzyme wells; activation, % at 5.96 µM; 340,000 tested, 0.073% active;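 active = activation above the mean of all tested compounds plus 3 SD, set per screening campaign, cut at about 17% in these data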
Target sequence (P14735 whole entry, looked up): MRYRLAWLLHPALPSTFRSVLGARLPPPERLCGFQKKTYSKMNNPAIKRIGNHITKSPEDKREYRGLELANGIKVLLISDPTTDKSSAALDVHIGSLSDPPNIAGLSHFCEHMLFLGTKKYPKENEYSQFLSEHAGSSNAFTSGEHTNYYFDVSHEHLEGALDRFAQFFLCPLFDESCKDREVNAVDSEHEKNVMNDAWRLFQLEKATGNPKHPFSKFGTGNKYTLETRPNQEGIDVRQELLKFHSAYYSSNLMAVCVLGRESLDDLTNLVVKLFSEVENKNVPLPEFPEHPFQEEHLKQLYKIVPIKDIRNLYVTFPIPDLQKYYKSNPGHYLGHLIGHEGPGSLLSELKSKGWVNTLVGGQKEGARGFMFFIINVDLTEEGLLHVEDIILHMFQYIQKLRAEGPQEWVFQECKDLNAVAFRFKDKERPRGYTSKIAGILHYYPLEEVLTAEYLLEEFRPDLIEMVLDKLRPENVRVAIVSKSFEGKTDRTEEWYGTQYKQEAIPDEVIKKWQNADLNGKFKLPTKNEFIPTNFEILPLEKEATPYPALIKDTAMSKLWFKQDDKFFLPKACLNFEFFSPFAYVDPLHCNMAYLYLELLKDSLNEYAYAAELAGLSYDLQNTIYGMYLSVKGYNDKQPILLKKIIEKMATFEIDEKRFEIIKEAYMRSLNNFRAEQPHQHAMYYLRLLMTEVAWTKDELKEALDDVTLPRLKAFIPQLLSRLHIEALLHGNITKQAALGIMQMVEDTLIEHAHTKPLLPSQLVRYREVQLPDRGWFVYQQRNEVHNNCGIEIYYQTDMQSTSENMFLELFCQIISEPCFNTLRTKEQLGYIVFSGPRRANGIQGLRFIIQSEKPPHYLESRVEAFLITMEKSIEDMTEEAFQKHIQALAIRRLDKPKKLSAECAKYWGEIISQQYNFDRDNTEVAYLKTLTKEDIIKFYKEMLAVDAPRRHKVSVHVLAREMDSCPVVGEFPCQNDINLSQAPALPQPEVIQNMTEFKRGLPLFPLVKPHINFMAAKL
CaV13 FRET inh: Disruptors of the CACNA1D IQ motif to Ca2+-dependent inactivation inhibitor domain association, primary screening, Förster resonance energy transfer in intact living …; inhibition, % at 12.3 µM; HEK cells, CFP/YFP FRET ICDI-IQ, plate reader, 10 min; percent FRET-ratio fall versus neutral wells; AID 743397; 340,000 tested, 0.098% active;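 active = mean replicate inhibition of at least 30% and at least 1% of replicates passing that level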
PolyA inh: yeast polyadenylation inhibition | 300,000 tested, 0.02% active | S. cerevisiae SKY197-pL101 polyadenylation reporter, beta-gal luminescence; efflux-impaired pdr1/pdr3 knockout yeast; score 100 = 6 SD above DMSO | activity score, % at 12 µM;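 active = lowest replicate activity score at least 50, where 100 means six control SD above control mean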;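 note: yeast exposed to compound for 9 h at 30 °C; higher score means more reporter readthrough which indicates perturbed polyadenylation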
IDE cell inh: inhibitors of human insulin-degrading enzyme in cells; HEK cells, FAbetaB cleavage, fluorescence polarization; inhibition, % at 5.59 µM; 320,000 tested, 0.41% active;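 active = percent inhibition above the average of all tested compounds plus 3 SD, set per screening campaign, cut at about 16% in these data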;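 note: IDE supplied by intact live HEK cells; FP after avidin binding of uncleaved biotin substrate so inhibition keeps polarization high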
Large screens that a line does not name were inactive.

O=C(NCCCN1CCCC1=O)[C@H](CSCc1ccccc1)N1Cc2ccccc2C1=O	none (no result: ALR H2O2 inh)
Cc1ccc(C(=O)COC(=O)c2nc3nccc(C)n3n2)c(C)c1	none (no result: M18AAP inhibitor, PolyA inh)
COc1ccc(C2SCC(=O)N2c2ccc(F)cc2)cc1 (stereo not drawn)	ALR H2O2 inh 99
C=CCn1c(SCC(=O)c2ccc(OC)cc2)nnc1-c1ccc2c(c1)OCO2	ALR H2O2 inh 98
COc1cc(C(=S)N2CCC(C)CC2)ccc1O	ALR H2O2 inh 89.6
Nc1nnc(CC(=O)N/N=C/c2cccc([N+](=O)[O-])c2)s1	none (no result: CaV13 FRET inh)
CCN1CCN(C(=O)c2ccccc2Nc2ccc(SC(F)F)cc2)CC1	ALR H2O2 inh 90
O=C(O)CCNc1cc(N2CCN(C(=O)c3ccco3)CC2)c2noc3c2c1C(=O)c1ccccc1-3	M18AAP inhibitor 35
C/C(CC(=O)Nc1ccc(N(C)C)cc1)=N\NC(=O)c1ccc([N+](=O)[O-])cc1Cl	ALR H2O2 inh 99.6
CC(=O)OCC(=O)C1(O)CCC2C3CC(C)C4=CC(=O)C=CC4(C)C3=CCC21C (stereo not drawn)	none (no result: ALR H2O2 inh, M18AAP inhibitor, PolyA inh, IDE cell inh)
Cc1c(Br)c([N+](=O)[O-])nn1CC(=O)NCc1cccnc1	none
COCC(C)OC(=O)/C(C#N)=C\c1coc2ccc(C)cc2c1=O (stereo not drawn)	ALR H2O2 inh 96 (no result: PolyA inh)
COc1cccc(N2C(=O)C3C(C2=O)C2C=CC3C23CC3)c1 (stereo not drawn)	none
CC(Cc1ccccn1)NC(=O)CCc1nnc(C2CCCCC2)o1 (stereo not drawn)	none
CCOC(=O)c1cccnc1NC(=O)c1ccccc1	none
O=C(COC(=O)CSc1ccc2ccccc2c1)NC1CCCC1	ALR H2O2 inh 100
Cc1nc(C)c(CC(=O)N/N=C/c2ccc(O)cc2)c(=O)[nH]1	ALR H2O2 inh 90
Nn1c(SCC(=O)Nc2ccc3c(c2)OCCO3)nncc1=O	ALR H2O2 inh 89
C=CCn1c(-c2cccc(OC)c2)n[nH]c1=S	ALR H2O2 inh 96.0
COC(=O)C(C)Sc1ncnc2c1nnn2-c1ccc(F)cc1 (stereo not drawn)	ALR H2O2 inh 97.6
CCOC(=O)C1CCCN(c2c(NCCCN(CC)c3ccccc3)c(=O)c2=O)C1 (stereo not drawn)	ALR H2O2 inh 98
Cc1ccccc1-n1nc(-c2ccc(N)cc2)cc1N	ALR H2O2 inh inconclusive
CC(=O)Nc1ccc(NC(=O)COC(=O)c2c(C)nn(-c3ccccc3)c2C)cc1	ALR H2O2 inh 93.6
COc1ccc(N2C(=O)CSC2c2ccncc2)cc1 (stereo not drawn)	ALR H2O2 inh 99 (no result: CaV13 FRET inh)
C/C(=N\Nc1ccc(S(=O)(=O)N2CCCCC2)cn1)c1ccc(O)cc1	ALR H2O2 inh 91 (no result: M18AAP inhibitor, PolyA inh)
O=S(=O)(c1cccc(-c2cn3cccnc3n2)c1)N1CCCCCC1	none
C=CC12C=CC=CN1C(C(=O)OC)=C(C(=O)OC)C(C(=O)OC)=C2C(=O)OC (stereo not drawn)	none
COc1ccc(NC2CCCN(C(=O)CCC(=O)c3ccc(F)cc3)C2)cc1 (stereo not drawn)	ALR H2O2 inh 99
Cc1ccc(N(CC(=O)NC2CCCC2)C(=O)CNC(=O)c2cccs2)cc1C	none (no result: ALR H2O2 inh)
O=C(c1cnn(C(=O)c2ccccc2)c1)c1ccccc1O	M18AAP inhibitor 31 (no result: ALR H2O2 inh)
CN(C)c1ccc(C(=O)c2ccccc2C(=O)O)c(O)c1	none
O=S(=O)(c1ccc(Cl)nc1)N1CCOCC1	none (no result: M18AAP inhibitor, PolyA inh)
COc1ccc(N2CCN(C(=O)Cc3cccs3)CC2)cc1	ALR H2O2 inh 96.8 (no result: CaV13 FRET inh)
CCn1c(=O)n(CC)c2cc(N)ccc21	ALR H2O2 inh 97.9
CCOc1ccc(NC(=O)c2ccc3c(SCC(=O)O)c4c(nc3c2)CCCC4)cc1	none
COc1cc2[nH]c3ccccc3c2cc1C	ALR H2O2 inh 81 (no result: M18AAP inhibitor, CaV13 FRET inh)
COc1ccc(C(=O)N2CCC(N3CCN(c4ccccc4)CC3)CC2)cc1OC	none
Cc1cc(C(=O)NCc2ccccc2F)c2ccccc2n1	none
O=C(CSc1nnc(Cc2ccccc2)o1)Nc1ccc2c(c1)OCO2	none
CC(=O)/C=C/c1ccc2ccccc2n1	ALR H2O2 inh 98
COc1ccccc1CN1CC(C(=O)N2CCOCC2)CCC1=O (stereo not drawn)	none
CCOc1ccc(Br)cc1S(=O)(=O)NC1CCCC1	none (no result: M18AAP inhibitor, PolyA inh)
Nc1nc(-c2ccc(F)cc2)cs1	none
COc1cc(OC)c(NC(=O)NNC(=O)C(=O)NC2CC2)cc1Cl	none (no result: ALR H2O2 inh, M18AAP inhibitor, IDE act, PolyA inh, IDE cell inh)
C=CCn1c(-c2ccc([N+](=O)[O-])cc2)n[nH]c1=S	none
CCc1ccc(OCCCCN(C)Cc2ccccc2)cc1	none
CCN(CCCNC(=O)CNC(=O)Cn1cnc2ccccc2c1=O)c1cccc(C)c1	none (no result: ALR H2O2 inh)
O=C(NC(=S)NNC(=O)c1ccccc1O)c1ccccc1	M18AAP inhibitor 30
CCOc1cccc(/C=N/NC(=O)c2cc(C3CC3)[nH]n2)c1O	ALR H2O2 inh 98
Cc1ccc(-c2cc(-c3ccccc3Cl)[nH]n2)c(O)c1	none
Cc1ccc(S(=O)(=O)Nc2cc(C(C)C)c(O)cc2C)cc1	ALR H2O2 inh 96.6
O=C(O)CCc1ccc(-c2ccccc2)n1NC(=O)c1sc2ccccc2c1Cl	ALR H2O2 inh 98.0
Cn1c(=O)oc2cc(S(=O)(=O)Nc3ccc(O)cc3)ccc21	ALR H2O2 inh 99.5 (no result: IDE cell inh)
COc1cc(Cn2cnnn2)ccc1O	ALR H2O2 inh 81
CCC(C)c1ccc(OCC(=O)Nc2ccc(CN3CCOCC3)cc2)cc1 (stereo not drawn)	none (no result: CaV13 FRET inh, IDE cell inh)
OCCCNc1ncnc2oc(-c3ccccc3)c(-c3ccccc3)c12	none (no result: IDE cell inh)
CCCCCn1nc(C)c(/C=N\NC(=O)c2cc(C)oc2C)c1C	none (no result: CaV13 FRET inh)
Cc1nc(N/C(N)=N/S(=O)(=O)c2ccccc2)nc2ccccc12	none (no result: ALR H2O2 inh, M18AAP inhibitor, PolyA inh)
OC(CN1CCCCCC1)CN(c1ccccc1)c1ccccc1 (stereo not drawn)	ALR H2O2 inh 99.0
Cc1cc(C)cc(NC(=O)CSc2nc(=O)n(CCCN3CCOCC3)c3c2CCCC3)c1	ALR H2O2 inh 95.8 (no result: M18AAP inhibitor)
COc1ccc2c(c1)c(C(=O)CNc1nc(C)cs1)c(C)n2C	ALR H2O2 inh 98 (no result: CaV13 FRET inh)
NC(=O)c1cc(Br)cc(C2CCCCC2)c1O	ALR H2O2 inh 92

Screens: PubChem, several laboratories
